Potency and outcome data for ten compounds are collected here from PubChem BioAssay (Tox21).

The nature of assay [1]: qHTS assay to identify small molecule agonists of the vitamin D receptor (VDR) signaling pathway - cell viability counter screen (AID 743224). Further: nearly all actives have a fitted effect of over 50% in size. Further: potency means the concentration at half of the fitted maximal effect. A digest of the protocol:
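VDR-bla cell line, quantitative HTS format; 16 h compound incubation (37C, 5% CO2); ATP-based CellTiter-Glo luminescence measured in the reporter assay wells.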
(In qHTS, concentration-response curves come from the screen itself.)

Assay [2] can be described thus: qHTS assay to identify small molecule antagonists of the vitamin D receptor (VDR) signaling pathway - cell viability counter screen (AID 743225). Further: nearly all actives have a fitted effect of over 50% in size. Further: potency means the concentration at half of the fitted maximal effect. The essentials:
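Luminescent cell viability (CellTiter-Glo) in VDR-bla HEK 293T cells after 16 h compound exposure at 37C in the presence of 3 nM final 1-alpha,25-dihydroxy vitamin D3.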

Assay [3] in a line: qHTS assay to identify small molecule agonists of the NFkB signaling pathway - cell viability counter screen (AID 1159515; calls by dose curve; further: nearly all actives have a fitted effect of over 55% in size; further: potency means the concentration at half of the fitted maximal effect). A digest of the protocol: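 Viability in NFkB-bla ME-180 cells was measured by CellTiter-Glo luminescence, 30 min room temperature, in wells already treated 5 hr with compounds and read for reporter FRET.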
Assay [4] is described as follows: qHTS assay to identify small molecule antagonists of the retinoid-related orphan receptor gamma (ROR-gamma) signaling pathway - cell viability counter screen (AID 1159520). Further: nearly all actives have a fitted effect of over 50% in size. Further: potency means the concentration at half of the fitted maximal effect. A digest of the protocol: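 Tet-on ROR gamma CHO cells were given compounds for 2 hr, then doxycycline hyclate at 1 uM final, and incubated 16 hr at 37 C. Viability was measured as ATP content by CellTiter-Glo luminescence.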

The target in assay [5] is Nuclear receptor ROR-gamma (Homo sapiens) (UniProt P51449). Kind of assay: qHTS assay to identify small molecule antagonists of the retinoid-related orphan receptor gamma (ROR-gamma) signaling pathway (AID 1159521; further: nearly all actives have a fitted effect of over 50% in size; further: potency means the concentration at half of the fitted maximal effect). A digest of the protocol:
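CHO cells expressing RORγ under a TET-on promoter, luciferase under RORE control. Dox 1 uM final, 16 h; compounds added 2 h prior. Luminescence decrease measured.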

Assay [6] can be described thus: qHTS assay to identify small molecule agonists of the AP-1 signaling pathway (AID 1159526; calls by dose curve).
Assay [7] can be described thus: qHTS assay to identify small molecule agonists of the RXR signaling pathway - cell viability counter screen (AID 1159529). Further: nearly all actives have a fitted effect of over 50% in size. Further: potency means the concentration at half of the fitted maximal effect. The essentials: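 Same-well viability check after the LiveBLAzer FRET read: CellTiter-Glo added, luminescence measured after 30 min at room temperature. Reporter HEK 293T cells had been treated with compounds for 16 hr following a 5 hr preincubation.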

Assay [8] in a line: qHTS assay to identify small molecule agonists of the AP-1 signaling pathway - cell viability counter screen (AID 1159525; calls by dose curve; further: nearly all actives have a fitted effect of over 55% in size; further: potency means the concentration at half of the fitted maximal effect). The essentials:
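AP-1-bla ME-180 cells in Opti-MEM with 0.5% dialyzed FBS, compound exposure 5 h at 37 C in 15-point titration. Viability read in the same wells as ATP content by CellTiter-Glo luminescence, normalised to tetra-n-octylammonium bromide and DMSO controls.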

Assay [9] in a line: qHTS assay to identify small molecule antagonists of the retinoid acid receptor (RAR) signaling pathway - cell viability counter screen (AID 1159551). Further: nearly all actives have a fitted effect of over 35% in size. Further: potency means the concentration at half of the fitted maximal effect. A digest of the protocol:
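Following overnight attachment, C3RL4 reporter cells received DMSO-dissolved compounds and then retinol (1 uM final). Six hours later at 37 C, ATP content was measured by CellTiter-Glo luminescence.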

Assay [10] in a line: qHTS assay to identify small molecule antagonists of the retinoic acid receptor (RAR) signaling pathway (AID 1159552; further: nearly all actives have a fitted effect of over 50% in size; further: potency means the concentration at half of the fitted maximal effect). The essentials:
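Readout: luciferase luminescence, 30 min post-reagent at RT. Setup: C3RL4 RARE reporter cells, compounds plus retinol 1 uM final, 6 hr incubation at 37 C and 5% CO2.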

The nature of assay [11]: qHTS assay to identify small molecule agonists of the retinoic acid receptor (RAR) signaling pathway (AID 1159553). A digest of the protocol:
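Cell line C3RL4, RARE luciferase reporter. Treatment: compounds in DMSO, 6 hr, 37 C, 5% CO2, after overnight plating. Detection: luminescence, 30 min RT after reagent.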

Assay [12] can be described thus: qHTS assay to identify small molecule antagonists of the estrogen related receptor (ERR) signaling pathway - cell viability counter screen (AID 1224818). Further: series mostly up to about 46 µM. The essentials: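 Here, ERR cells are plated at 2,000 cells per well, allowed 6 h to attach, and treated with compounds in DMSO for 17.5 h at 37 C. CellTiter-Fluor is then added and fluorescence read after 30 min.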

Assay [13] in a line: qHTS assay to identify small molecule antagonists of the estrogen related receptor (ERR) signaling pathway (AID 1224819). A digest of the protocol: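 LOPAC library screened for antagonism as reduced One-Glo luminescence in ERR reporter cells (2,000/well). Compounds were added after 6 h pre-incubation and left 18 h at 37C; reading followed a 30 min room-temperature reagent step.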

Assay [14] is described as follows: qHTS assay to identify small molecule agonists of the estrogen related receptor (ERR) signaling pathway (AID 1224820). The essentials:
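Cells: ERR line from NTP, 2,000/well. Pre-incubation 6 h, 37 C/5% CO2. Compound (DMSO) pin transfer, 18 h 37 C. One-Glo, 30 min RT, luminescence.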

Assay [15] concerns estrogen-related receptor alpha (ERRalpha) with PGC-1alpha coactivator, human. Kind of assay: qHTS assay to identify small molecule antagonists of the estrogen related receptor signaling pathway with the pleiotropic PPARgamma coactivator (PGC) (AID 1224821; calls by dose curve). A digest of the protocol: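 Luminescent read-out (One-Glo, 30 min at room temperature) following 18 h treatment of PGC/ERR cells at 37 C with compounds delivered in DMSO. Cells had settled 6 h at 37 C/5% CO2 before dosing.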

Assay [16] can be described thus: qHTS assay to identify small molecule antagonists of the estrogen related receptor signaling pathway with the pleiotropic PPARgamma coactivator (PGC) cell viability counter screen (AID 1224822; further: series mostly up to about 46 µM). A digest of the protocol: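 qHTS format, DMSO compound stocks pin-transferred onto PGC/ERR cells 6 h after plating; 17.5 h exposure at 37 C, then CellTiter-Fluor fluorescence.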

Assay [17] can be described thus: qHTS assay to identify small molecule agonists of the estrogen related receptor signaling pathway with the pleiotropic PPARgamma coactivator (PGC) (AID 1224823). The essentials: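 Steps: plate PGC/ERR cells at 2,000 cells/well; incubate 6 h, 37 C/5% CO2; pin-transfer compounds (DMSO); incubate 18 h, 37 C; add One-Glo; 30 min RT; read luminescence.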
For assay [18], the target named is Retinoic acid receptor RXR-alpha (Homo sapiens) (UniProt P19793). Kind of assay: qHTS assay to identify small molecule agonists of the RXR signaling pathway (AID 1159527; calls by dose curve; further: nearly all actives have a fitted effect of over 35% in size). A digest of the protocol: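 Beta-lactamase reporter assay, agonist format. Engineered HEK 293T line, charcoal-stripped FBS at 2%, overnight (16 hr) exposure, fluorescence at 460 and 530 nm after 405 nm excitation.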
Chain of Retinoic acid receptor RXR-alpha (Homo sapiens) (P19793 whole entry, looked up): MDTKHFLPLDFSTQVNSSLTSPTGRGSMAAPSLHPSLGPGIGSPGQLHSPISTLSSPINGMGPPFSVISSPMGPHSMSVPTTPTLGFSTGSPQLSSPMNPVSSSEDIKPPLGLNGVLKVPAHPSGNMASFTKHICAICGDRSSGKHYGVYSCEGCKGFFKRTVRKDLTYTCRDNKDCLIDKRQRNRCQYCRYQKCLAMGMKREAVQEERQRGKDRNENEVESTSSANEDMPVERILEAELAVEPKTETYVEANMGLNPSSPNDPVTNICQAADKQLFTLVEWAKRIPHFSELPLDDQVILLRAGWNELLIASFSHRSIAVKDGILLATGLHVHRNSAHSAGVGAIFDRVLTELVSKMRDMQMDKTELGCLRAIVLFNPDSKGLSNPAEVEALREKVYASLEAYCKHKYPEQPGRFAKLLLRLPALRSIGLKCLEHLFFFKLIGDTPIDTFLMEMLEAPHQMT

Molecules are shown by their SMILES. Values joined by “and” are separate entries in the source; they are usually repeats but may differ in a detail not shown here. Equal values may be shown once. Results filed as inconclusive are left out. More than one record can exist for a structure, and the calls need not agree. Active and inactive are the calls of the source. Unless noted, the call rests on the fitted dose curve; in most records, active means well fitted curve in the direction sought with a large enough effect in the repeat runs; inconclusive means weak or mixed curves; inactive means no such curve, though single readings can be large; an effect the other way counts as inactive or inconclusive.

Take `O=C(OCC1CO1)C1CCCCC1C(=O)OCC1CO1` (stereo not drawn): the Potency result in assay [1], in [2], in assay [3], in assay [4], in assay [5] and in assay [6] was “inactive” throughout. Also, the Potency result in assay [7] is “inactive”.

In the case of `Cc1ccc(O)c2ncccc12`, the Potency in [1] is 0.944 µM (active); in assay [3], 6.01 µM (active); in [4] it was 21.1 µM (active); in assay [5], 15 µM (active); in assay [8], 16.9 µM (active). Besides, the Potency entry in assay [9] and in assay [10] was “inactive” each time.

Regarding `O=C(c1ccc(F)cc1)C1CCN(CCn2c(=O)[nH]c3ccccc3c2=O)CC1`, the Potency result in assay [3], in assay [4], in [8], in assay [6], in assay [7] and in [9] was “inactive” throughout. The Potency result in [10], in assay [11], in [12], in assay [13], in assay [15] and in assay [16] was “inactive” each time. Further, the compound was classed as inactive in assay [14] and in [17].

In the case of `Oc1ccc2cc(SSc3ccc4cc(O)ccc4c3)ccc2c1`, the Potency entry in assay [1], in [3] and in assay [8] was “inactive” in each case. Moreover, the Potency is 48.6 µM (active) in assay [4]; 48.6 µM (active) in assay [5]; 7.7 µM (active) and 12.2 µM (active) in [10].

Consider `C=C(C)C(=O)OCC[N+](C)(C)C`, for which the Potency entry in assay [1], in assay [2], in assay [3], in assay [4], in assay [5] and in assay [18] was “inactive” each time. Moreover, the Potency result in assay [7], in [9], in assay [10] and in [11] was “inactive” throughout.

For the compound `CCCCN(CCCC)C(=O)N(CCCC)CCCC`, the Potency entry in [1], in [2], in assay [3], in assay [4], in assay [5] and in [18] was “inactive” in each case. The Potency entry in assay [7], in assay [9], in [10] and in [11] was “inactive” throughout.

Consider `COc1cccc2c1C(=O)c1c(O)c3c(c(O)c1C2=O)C[C@@](O)(C(=O)CO)C[C@@H]3O[C@H]1C[C@H](N)[C@H](O[C@@H]2CCCCO2)[C@H](C)O1`, for which the Potency entry in [1], in [2], in assay [3], in assay [5], in assay [9] and in [11] was “inactive” throughout. Also, in [4], the Potency was 5.31 µM (active).

With `O=C1C=CC(=O)N1c1ccc(Cc2ccc(N3C(=O)C=CC3=O)cc2)cc1`, the Potency in assay [1] is 17.4 µM (active); in [2], 21.9 µM (active); in [3], 24.5 µM (active); in [4], 15.4 µM (active); in [5] it was 8.63 µM (active); in assay [7], 17.4 µM (active). Moreover, the Potency in assay [9] was 61.1 µM (active); in assay [10], 13.7 µM (active).

Consider `C[C@H](CCC(=O)O)[C@H]1CC[C@H]2[C@@H]3CC[C@@H]4C[C@H](O)CC[C@]4(C)[C@H]3CC[C@]12C`, for which the Potency is 24.5 µM (active) in assay [1]; 49 µM (active) in assay [3]; 60.9 µM (active) and inactive in assay [4]; 48.8 µM (active) in [8]; 38.7 µM (active) in assay [7]. The Potency entry in assay [2] and in assay [5] was “inactive” each time.

As for `C=CC(=O)OCCn1c(=O)n(CCOC(=O)C=C)c(=O)n(CCOC(=O)C=C)c1=O`, the Potency was 49 µM (active) in assay [1], 43.6 µM (active) in assay [2], 12.2 µM (active) in assay [5] and 24.5 µM (active) in assay [7]. Moreover, the Potency result in assay [3], in assay [4] and in assay [8] was “inactive” in each case.
